Test results published in PubChem BioAssay (NCATS).
Results filed as inconclusive are left out. Entries that show only a call come without a potency. A number with no mark means an inactive call. Calls of active or inactive are those of the source. Calls come from the whole dose curve; as a rule, active = well fitted inhibition curve with a large enough effect; inconclusive = small, poorly fitted or top-dose-only effect; inactive = no such curve, though single readings can be large or run the other way.

These compounds were tested on Zika virus NS2B-NS3 protease (linked construct) (assay: Primary screen NINDS Rhodamine qHTS for Zika virus inhibitors (AID 1347160; note: nearly all actives have a fitted effect of over 55% in size)). Conditions: purified NS2B-NS3 protease, Rhodamine110 substrate fluorescence; series mostly up to 57.1 µM.
How it was run: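 Purified linked NS2B-NS3 protease (NS2B hydrophilic domain joined to NS3 protease by flexible linker), 25 nM in 10 mM Tris-HCl pH 8.0, 0.01% Tween 20. Compounds titrated, 15 min preincubation at room temperature; 1.5 microM Rhodamine110 substrate, FITC fluorescence change over 15 min.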
Potency is the fitted concentration of half-maximal effect.

Row | Structure (SMILES) | Potency | activity change, negative = inhibition
1 | CC(=O)O[C@H]1CC[C@@]2(C)C(CC[C@@H](C)[C@]23Cc2c(O)cc4c(c2O3)CN([C@@H](CCC(=O)O)C(=O)O)C4=O)C1(C)C (stereo partly drawn) | inactive | 
2 | CC1=CC(=O)C2(OC3OC(C)C(O)C(OC(=O)/C=C/c4ccccc4)C3O)C=COC(OC3OC(CO)C(O)C(O)C3O)C12 (stereo not drawn) | inactive | 
3 | CN1CCN(C(=O)c2ccc3cc(CCNc4ncnc5ccc(C#N)cc45)ccc3c2)CC1 | inactive | 
4 | Nc1ccc(/C=C/C(=O)NCc2cc3cc(-c4ccc(C(=O)N5CCC(F)(F)CC5)cc4)cc(-c4ccc(F)cc4)c3o2)cn1 | inactive | 
5 | C[C@@H]1CCC/C=C/[C@H]2CC(=O)C[C@@H]2[C@@H](O)/C=C/C(=O)O1 | inactive | 
6 | C/C=C(/COC(=O)/C(C)=C/C)C(=O)OC(CC)c1ccc(OC)c(OC)c1 (stereo not drawn) | inactive | 
7 | CC1(C)CCC2(C(=O)OC3OC(CO)C(O)C(O)C3O)CCC3(C)C(=CCC4C5(C)CCC(O)C(C)(C(=O)O)C5CCC43C)C2C1O (stereo not drawn) | inactive | 
8 | C=C(C(=O)O)C1CCC2(C)CCC(O)C(=C)C2C1 (stereo not drawn) | 8.91 µM (active) | 
9 | O=C(OCC1=CC(O)C2C=CO[C@@H](O[C@@H]3O[C@H](CO)[C@@H](O)[C@H](O)[C@H]3O)C12)c1ccccc1 (stereo partly drawn) | inactive | 
10 | C/C=C/c1ccc2oc(-c3ccc(O)c(OC)c3)c(C)c2c1 | inactive | 
11 | O=S(=O)(Nc1ccccn1)c1ccc(N=Cc2c(O)[nH]c3ccc4ncsc4c23)cc1 |  | 12% [at 10.7 µM]
12 | COC(=O)C1=CO[C@@H](O[C@@H]2O[C@H](CO[C@@H]3O[C@H](COC(=O)/C=C/c4cc(OC)c(O)c(OC)c4)[C@@H](O)[C@H](O)[C@H]3O)[C@@H](O)[C@H](O)[C@H]2O)[C@@H]2C(CO)=CC[C@H]12 | inactive | 
13 | COc1cc([C@H]2c3cc(O)c(OC)cc3C[C@@H](CO[C@@H]3O[C@H](CO)[C@@H](O)[C@H](O)[C@H]3O)[C@@H]2CO)ccc1O | inactive | 
14 | CC1C(OC(=O)c2ccccc2)C(O)C2C(C(=O)O)=COC(OC3OC(CO)C(O)C(O)C3O)C12 (stereo not drawn) | inactive | 
15 | C=C(C(=O)O)C1CCC2(C)CCCC(C)(O)C2C1 (stereo not drawn) | inactive | 
16 | CC(=O)O[C@@H]1CC(C)=C2[C@H]1[C@H](C)CC[C@H]2/C=C(\C)C(=O)O | inactive | 
17 | CC1OC(O[C@H]2CC[C@@]3(C)C(CC[C@]4(C)C3CC=C3C5CC(C)(C)CC[C@]5(C(=O)OC5OC(CO)C(OC6OC(COC7OCC(O)C(O)C7O)C(O)C(O)C6O)C(O)C5O)CC[C@]34C)C2(C)C)C(O)C(O)C1OC1OCC(OC2OCC(O)C(O)C2O)C(O)C1O (stereo partly drawn) |  | -22.7% [at 10.7 µM]
18 | CC1=CC(=O)[C@H]2C(C)(C)CCC[C@]2(C)[C@@]1(O)CO | inactive | 
19 | CC1CCC2(C(=O)O)CCC3(C)C(=CCC4C5(C)CCC(O)C(C)(CO)C5CCC43C)C2C1(C)O (stereo not drawn) | inactive | 
20 | C[C@@H]1O[C@@H](O[C@H]2[C@H](O[C@H]3[C@H](O)[C@@H](C(=O)O)O[C@@H](O[C@H]4CC[C@@]5(C)C(CC[C@]6(C)C5CC[C@]57OC[C@@]8(CCC(C)(C)CC85)[C@H](O)C[C@]76C)C4(C)C)[C@@H]3O[C@@H]3O[C@H](CO)[C@@H](O[C@@H]4OC[C@@H](O)[C@H](O)[C@H]4O)[C@H](O)[C@H]3O)O[C@H](CO)[C@H](O)[C@@H]2O)[C@H](O)[C@H](O)[C@H]1O (stereo partly drawn) |  | -19.8% [at 10.7 µM]
21 | CC1CC[C@]2(C(=O)O)CC[C@]3(C(=O)O)C(=CCC4[C@@]5(C)CC[C@H](OC6OC(C)C(O)C(OC7OC(CO)C(O)C(O)C7O)C6O)C(C)(C)C5CC[C@]43C)C2C1C (stereo partly drawn) | inactive | 
22 | CCc1cccc(CC)c1NC(=O)c1nn(C)c2c1CCc1cnc(Nc3ccc(C(=O)NC4CCN(C)CC4)cc3OC(F)(F)F)nc1-2 | inactive | 
23 | CC1(O)CC(O)C2(O)C=COC(O[C@@H]3O[C@H](CO)[C@@H](O)[C@H](O)[C@H]3O)C12 (stereo partly drawn) | inactive | 
24 | C=CC1C(OC2OC(CO)C(O)C(O)C2O)OC=C2C(=O)N3C(C(=O)O)Cc4c([nH]c5ccccc45)C3CC21 (stereo not drawn) | inactive | 
25 | COC(=O)N1CCC(n2ncc3c(N4CCOCC4)nc(-c4ccc(NC(=O)Nc5ccc(CO)cc5)cc4)nc32)CC1 | inactive | 
26 | CC1(C)CC2C(C1)C(C)(O)C13CC1(COC3=O)C2O (stereo not drawn) | inactive | 
27 | CC(=O)SCC(=O)c1ccc(NS(=O)(=O)c2ccc(OCCCN(C)C)cc2)nc1 | inactive | 
28 | CC1CCC2(CO)C(C(=O)O)=CCCC2C1(C)CCc1ccoc1 (stereo not drawn) | inactive | 
